Results taken from article PMC7862700, “An all-to-all approach to the identification of sequence-specific readers for epigenetic DNA modifications on cytosine”.

Biological target: T1, ELF3 (Homo sapiens, UniProt P78545 1-371)
T1 sequence: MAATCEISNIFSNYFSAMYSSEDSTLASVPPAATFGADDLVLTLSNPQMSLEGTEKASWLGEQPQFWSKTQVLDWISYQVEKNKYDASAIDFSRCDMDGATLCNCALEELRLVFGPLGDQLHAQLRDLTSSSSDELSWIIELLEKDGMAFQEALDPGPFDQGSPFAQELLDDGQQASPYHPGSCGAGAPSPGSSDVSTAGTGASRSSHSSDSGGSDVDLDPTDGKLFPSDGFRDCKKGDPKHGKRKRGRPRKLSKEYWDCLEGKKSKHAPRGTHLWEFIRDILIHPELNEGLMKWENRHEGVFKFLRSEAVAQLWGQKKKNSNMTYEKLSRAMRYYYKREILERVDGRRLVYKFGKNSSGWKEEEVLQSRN
Assay: DAPPL (digital affinity profiling via proximity ligation, sequencing); 10 mM Tris-HCl pH 7.5, 50 mM NaCl, 1 mM DTT, 4% glycerol, room temperature, 30 min; GST-TFs on glutathione beads, 16-mer random dsDNA library, 0.1% formaldehyde crosslink after washing; high values mean tight binding
Details: protein: recombinant; tags: N-terminal GST; dsDNA, one strand shown
Method in brief: (§1)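 Binding signal is given per hexamer as its read frequency for a factor divided by its frequency in the tag-only sample. GST-fused human transcription factors were expressed in yeast, captured on glutathione beads, barcoded with DNA and pooled with that sample, then incubated with 200 nmole of a 16-mer random double-stranded DNA library in Tris/NaCl/DTT/glycerol buffer for 30 min at room temperature. The pools were then washed, crosslinked, proximity-ligated, amplified by PCR and sequenced on an Illumina NextSeq500.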

For AGTCCT, the binding signal was 1.03 fold enrichment (6-mer frequency, TF over GST control).

Biological target: CRX (Homo sapiens, UniProt O43186 1-299)
Sequence (O43186 whole entry): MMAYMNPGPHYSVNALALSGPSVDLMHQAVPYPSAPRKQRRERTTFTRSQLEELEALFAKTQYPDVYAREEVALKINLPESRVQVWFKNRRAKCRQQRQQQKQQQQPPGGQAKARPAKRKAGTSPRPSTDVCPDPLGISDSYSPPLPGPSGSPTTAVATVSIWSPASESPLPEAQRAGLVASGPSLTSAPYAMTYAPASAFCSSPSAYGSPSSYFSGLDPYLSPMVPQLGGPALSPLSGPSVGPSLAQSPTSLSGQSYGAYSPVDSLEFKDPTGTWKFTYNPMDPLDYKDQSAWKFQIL
Assay: as above
Details: protein: recombinant; tags: N-terminal GST; dsDNA, one strand shown
Method in brief: as §1

Going from TATGAG to ATCCGT, the binding signal falls from 1.1 fold enrichment (6-mer frequency, TF over GST control) to 1.08 fold enrichment (6-mer frequency, TF over GST control).

Compared with ATAGGC, TAGGCC is higher in binding signal: 1.14 fold enrichment (6-mer frequency, TF over GST control) for the first, 1.21 fold enrichment (6-mer frequency, TF over GST control) for the second.

GGACTT was tested, and the binding signal was 1.08 fold enrichment (6-mer frequency, TF over GST control).

Biological target: ETV1 (Homo sapiens, UniProt P50549 1-477)
Sequence (P50549 whole entry): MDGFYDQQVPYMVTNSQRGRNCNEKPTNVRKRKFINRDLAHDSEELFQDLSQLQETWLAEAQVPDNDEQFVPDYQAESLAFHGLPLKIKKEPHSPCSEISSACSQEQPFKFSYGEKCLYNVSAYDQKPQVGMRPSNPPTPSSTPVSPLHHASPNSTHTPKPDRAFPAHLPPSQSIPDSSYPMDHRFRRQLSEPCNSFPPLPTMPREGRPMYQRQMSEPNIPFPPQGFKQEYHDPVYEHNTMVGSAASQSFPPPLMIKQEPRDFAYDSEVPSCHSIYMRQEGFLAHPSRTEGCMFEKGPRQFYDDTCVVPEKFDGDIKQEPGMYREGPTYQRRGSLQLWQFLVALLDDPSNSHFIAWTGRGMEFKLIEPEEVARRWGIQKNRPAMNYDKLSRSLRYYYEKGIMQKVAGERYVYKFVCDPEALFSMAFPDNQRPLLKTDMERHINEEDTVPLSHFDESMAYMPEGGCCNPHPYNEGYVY
Assay: as above
Details: protein: recombinant; tags: N-terminal GST; dsDNA, one strand shown
Method in brief: as §1

Going from GTCCGG to GACCGG, the binding signal rises from 1 fold enrichment (6-mer frequency, TF over GST control) to 1.21 fold enrichment (6-mer frequency, TF over GST control).

CATAGC and GAAACC are the same in binding signal: 1.02 fold enrichment (6-mer frequency, TF over GST control) for the first, 1.02 fold enrichment (6-mer frequency, TF over GST control) for the second.

Compared with GGGTAT, AACGCA is higher in binding signal: 1.01 fold enrichment (6-mer frequency, TF over GST control) for the first, 1.09 fold enrichment (6-mer frequency, TF over GST control) for the second.

Compared with AGCGTC, ATAGGC is lower in binding signal: 1.04 fold enrichment (6-mer frequency, TF over GST control) for the first, 1.01 fold enrichment (6-mer frequency, TF over GST control) for the second.

First: GTACCA
Second: GCGTAT
The binding signal of the first is lower: 1 fold enrichment (6-mer frequency, TF over GST control) for the first, 1.05 fold enrichment (6-mer frequency, TF over GST control) for the second.

GCCGGA and GGCTAT are the same in binding signal: 1.07 fold enrichment (6-mer frequency, TF over GST control) for the first, 1.07 fold enrichment (6-mer frequency, TF over GST control) for the second.

Going from GGATAC to GGACTT, the binding signal rises from 1.06 fold enrichment (6-mer frequency, TF over GST control) to 1.22 fold enrichment (6-mer frequency, TF over GST control).

Going from AGTCCT to AGCGGC, the binding signal rises from 1 fold enrichment (6-mer frequency, TF over GST control) to 1.09 fold enrichment (6-mer frequency, TF over GST control).

Biological target: T2, ERF (Homo sapiens, UniProt P50548 1-548)
T2 sequence: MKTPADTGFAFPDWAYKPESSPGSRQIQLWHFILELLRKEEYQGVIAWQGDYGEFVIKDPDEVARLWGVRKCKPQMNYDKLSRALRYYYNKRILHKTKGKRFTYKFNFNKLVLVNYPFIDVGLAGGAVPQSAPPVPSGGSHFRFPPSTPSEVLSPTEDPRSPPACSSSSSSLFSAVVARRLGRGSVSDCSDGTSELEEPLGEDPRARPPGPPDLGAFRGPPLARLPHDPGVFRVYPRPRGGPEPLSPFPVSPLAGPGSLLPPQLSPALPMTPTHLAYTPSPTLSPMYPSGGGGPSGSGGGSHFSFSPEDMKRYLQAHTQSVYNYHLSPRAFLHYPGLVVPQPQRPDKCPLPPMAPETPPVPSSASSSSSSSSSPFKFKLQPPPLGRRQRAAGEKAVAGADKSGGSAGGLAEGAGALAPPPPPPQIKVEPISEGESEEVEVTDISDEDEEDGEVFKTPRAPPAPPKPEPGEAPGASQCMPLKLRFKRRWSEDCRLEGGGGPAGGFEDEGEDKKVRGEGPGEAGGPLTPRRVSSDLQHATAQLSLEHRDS
Assay: as above
Details: protein: recombinant; tags: N-terminal GST; dsDNA, one strand shown
Method in brief: as §1

Going from TATGAG to GGCAAT, the binding signal falls from 1.1 fold enrichment (6-mer frequency, TF over GST control) to 1.02 fold enrichment (6-mer frequency, TF over GST control).

First: GACCGG
Second: CATAGC
The binding signal of the first is lower: 1.06 fold enrichment (6-mer frequency, TF over GST control) for the first, 1.07 fold enrichment (6-mer frequency, TF over GST control) for the second.

First: TGAAGC
Second: AGTTAC
The binding signal of the first is higher: 1.07 fold enrichment (6-mer frequency, TF over GST control) for the first, 1.01 fold enrichment (6-mer frequency, TF over GST control) for the second.

First: AACGCA
Second: CATAGT
The binding signal of the first is higher: 1.16 fold enrichment (6-mer frequency, TF over GST control) for the first, 1.13 fold enrichment (6-mer frequency, TF over GST control) for the second.

AGCGTC and GTGCCT are the same in binding signal: 1.07 fold enrichment (6-mer frequency, TF over GST control) for the first, 1.07 fold enrichment (6-mer frequency, TF over GST control) for the second.

Going from CCACCG to CTGTAG, the binding signal falls from 1.2 fold enrichment (6-mer frequency, TF over GST control) to 1.02 fold enrichment (6-mer frequency, TF over GST control).

ATAGGC and GTACCA are the same in binding signal: 1.04 fold enrichment (6-mer frequency, TF over GST control) for the first, 1.04 fold enrichment (6-mer frequency, TF over GST control) for the second.

Going from ATAGGG to GGCTAT, the binding signal falls from 1.14 fold enrichment (6-mer frequency, TF over GST control) to 1.06 fold enrichment (6-mer frequency, TF over GST control).

With GGACTT the binding signal was 1.01 fold enrichment (6-mer frequency, TF over GST control).

Biological target: T3, ETV3L (Homo sapiens, UniProt Q6ZN32 1-361)
T3 sequence: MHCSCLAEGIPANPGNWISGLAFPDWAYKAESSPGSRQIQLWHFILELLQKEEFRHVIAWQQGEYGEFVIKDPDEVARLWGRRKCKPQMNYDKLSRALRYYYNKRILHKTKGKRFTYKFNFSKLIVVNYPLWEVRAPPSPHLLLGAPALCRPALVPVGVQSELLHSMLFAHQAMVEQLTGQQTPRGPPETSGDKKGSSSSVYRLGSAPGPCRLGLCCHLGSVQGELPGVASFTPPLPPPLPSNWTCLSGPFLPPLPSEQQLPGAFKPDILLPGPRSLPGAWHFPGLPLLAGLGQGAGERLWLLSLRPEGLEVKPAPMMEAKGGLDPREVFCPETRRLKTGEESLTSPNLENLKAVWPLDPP
Assay: as above
Details: protein: recombinant; tags: N-terminal GST; dsDNA, one strand shown
Method in brief: as §1

First: TGGTCG
Second: GACCGG
The binding signal of the first is lower: 1 fold enrichment (6-mer frequency, TF over GST control) for the first, 1.08 fold enrichment (6-mer frequency, TF over GST control) for the second.

Going from AACGCA to GTGCCT, the binding signal rises from 1.03 fold enrichment (6-mer frequency, TF over GST control) to 1.17 fold enrichment (6-mer frequency, TF over GST control).

Compared with ATAGGC, GTGCCC is lower in binding signal: 1.02 fold enrichment (6-mer frequency, TF over GST control) for the first, 1 fold enrichment (6-mer frequency, TF over GST control) for the second.

First: GCGTAT
Second: GGCTAT
The binding signal of the first is lower: 1.02 fold enrichment (6-mer frequency, TF over GST control) for the first, 1.07 fold enrichment (6-mer frequency, TF over GST control) for the second.

First: GGACTT
Second: AGTCCT
The binding signal of the first is higher: 1.1 fold enrichment (6-mer frequency, TF over GST control) for the first, 1.02 fold enrichment (6-mer frequency, TF over GST control) for the second.

First: AGCGGC
Second: CAGTTC
The binding signal of the first is lower: 1.01 fold enrichment (6-mer frequency, TF over GST control) for the first, 1.05 fold enrichment (6-mer frequency, TF over GST control) for the second.
